Screening results (PubChem BioAssay)
CF NFkB inh: inhibitors of cystic fibrosis induced NF-kB; actives 0.86% (n = 360,000); inhibition, % at 5 µM; KKLEB NF-kB-GFP reporter, PAF-induced, GFP fluorescence overnight;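 active means at least 50% inhibition at 5 µM, scaled per plate between neutral and stimulator controls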;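 further: PAF is a Pseudomonas aeruginosa culture filtrate used as stimulus; plate controls were PAF-stimulated DMSO wells for no effect and unstimulated DMSO wells for full effect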
Peg3 promoter: reduces Peg3 promoter-driven luciferase expression in HeLa; AID 588405; actives 1.7% (n = 360,000); inhibition, % at 20 µM; HeLa PEG-Prom luciferase reporter, luminescence, overnight;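 active means inhibition of at least 50% at 20 µM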
MITF TRPM1 inh: reduces MITF-dependent TRPM1 promoter luciferase signal | SK-MEL-5 TRPM1 promoter luciferase, 24 h | inhibition, % at 12.5 µM | actives 0.83% (n = 330,000);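 active means mean inhibition across replicates of 60% or more, whatever share of single replicates reaches that level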
KKLEB cytotox: counter-screen for CF NF-kB inhibitors: cytotoxicity; KKLEB CF airway cells viability, ATPlite luminescence, overnight; stronger effect = lower value; cells stimulated with P. aeruginosa culture filtrate; activity change (cytotoxicity), % at 5 µM; AID 602141; actives 0.36% (n = 360,000);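 active means corrected activity change at or below -50% at 5 µM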
HIF-2a block: HIF-2a inhibition; AID 624352; inhibition, % at 18.8 µM; actives 0.72% (n = 360,000); 786-0 RCC cells HIF-2a reporter, luciferase luminescence, overnight;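 active means inhibition of the luminescence signal of 40% or more relative to plate controls, in a single-dose primary screen at 18.75 µM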
Shn3 inh set2: inhibitors of Schnurri-3 3'UTR reporter in osteoblasts. Clone20 osteoblast Shn3 3'UTR firefly luciferase, 24 h. inhibition, % at 12.5 µM. actives 0.52% (n = 360,000). AID 588674;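 active means mean inhibition of at least 75% with every replicate also reaching 75%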;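 further: 0% = median of neutral control wells and 100% = pilot-screen positive control compound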
Starred values were filed as active, the others as inactive; ? = inconclusive; . = not tested or not shown; ! = a repeat was not active. Sampled rows, rich in hits. Any-hit rate of the full collection: about 2.8%.

SMILES	CF NFkB inh	Peg3 promoter	MITF TRPM1 inh	KKLEB cytotox	HIF-2a block	Shn3 inh set2
CCc1ccc(N2CC(C(=O)N3CCN(c4ccc([N+](=O)[O-])cc4)CC3)CC2=O)cc1 (configuration not stated)	-3.9	19.2	.	-2.4	23.9	2.7
OCCN1CCN(C2Cc3cc(Cl)ccc3Sc3ccc(Cl)cc32)CC1 (configuration not stated) (tested in a mixture with another compound)	16.6	65.1*	-2.5	-16.1	13.4	-24.3
O=C(c1cc(-c2ccccc2Cl)nc2ccc(Br)cc12)N1CCN(c2ccccn2)CC1	2.7	92.2*	32.9	8.2	15.2	20.6
O=C1C=C(NCCc2cc(Br)c(O)c(Br)c2)C(=O)c2ncccc21	76.3*	92.8*	109.2*	-33.2	8.7	93.6*
OCc1ncc(-c2ccccc2)s1	-4.9	-39.4	-10.5	-1.8	-57.1	-12.3
O=C1C(Cl)=C(Nc2ccc3cn[nH]c3c2)C(=O)c2ccccc21	93.7*	97.5*	105.8*	-92.4*	94.5*	96.5*
NC(Cc1ccc(Cl)cc1)c1csc(Nc2cc(Oc3ccccc3)ncn2)n1 (configuration not stated)	19.8	108.4*	.	-6.4	-0.4	32.8
COc1cc(/C=N/Nc2nc(Nc3ccc(C)cc3)nc(-n3nc(C)cc3C)n2)cc(OC)c1OC	47.5	48.2	12.7	7.2	-2.9	70.7
CCN(CC)CCCNc1nc2cc(OC)c(OC)cc2c2nc(-c3ccccc3)nn12	-110.3	-7.7	-2.1	-4.8	15.8	-22.7
COc1ccc(C(=O)Nn2c(SCC(=O)NC3CCCCC3)nc3ccccc3c2=O)cc1	6.5	27.0	25.3	5.1	36.1	15.2
Cc1ccc(C(=O)N/C(=C/c2ccc(-c3ccc([N+](=O)[O-])cc3)o2)C(=O)NCCCN(C)C)cc1	-0.8	109.2*	14.8	-10.5	-8.3	-11.4
Cc1ccc(Cc2c(-c3ccc(C)cc3)nc3c(C)cc(Br)cn23)cc1	43.3	-7.0	.	-8.7	-11.5	-4.7
Cc1ccc(C)c(NCCCCC(=O)O)c1	-20.1	4.2	.	1.9	-5.0	6.1
O=C(CCNS(=O)(=O)c1ccc(Cl)cc1)N1CCCCCC1	6.2	4.3	4.2	2.3	5.7	-2.1
COc1ccc(NC(=O)Nc2cc(C)ccn2)cc1	-2.2	-144.9	-6.3	-7.9	-89.0	0.2
COC(=O)N1CCCCC1c1cc(C(=O)Nc2ccc(OC)cc2C)no1 (configuration not stated)	13.3	-3.4	.	-12.1	-4.3	6.4
CC(=O)N1N=C(c2ccco2)CC1c1cccs1 (configuration not stated)	-0.4	1.6	10.8	-2.4	-1.3	-12.3
O=C(COC(=O)c1nc(Cl)c(Cl)c(Cl)c1Cl)c1ccc[nH]1	5.7	51.3*	20.9	-8.3	-14.6	9.6
COCCCNc1nc2cc(OC)c(OC)cc2c2nc(-c3ccccc3)nn12	-42.2	54.0*	-12.2	4.9	22.2	-2.5
Cc1ccc(NC2CCCN(C(=O)c3cn(C)c4ccccc34)C2)cc1C (configuration not stated)	22.0	18.5	2.0	-12.6	15.4	14.3
CC1=NN(c2ccc(Cl)cc2)C(=O)C1C(c1ccccc1O)c1c(C)[nH]n(-c2ccc(Cl)cc2)c1=O (configuration not stated)	65.1*	11.0	17.3	-50.3*	11.6	9.6
COc1cc2ccccc2ccc1=NO	78.6*	-29.9	9.1	-11.7	5.0	8.0
O=C1N/C(=C/c2ccc(N3CCOCC3)o2)C(=O)N1c1cccc(Cl)c1	66.9*	-31.3	-1.3	-12.8	35.4	96.3*
CCCC1(CCC)NC(=O)N(CC(=O)Nc2ccc(Cl)c(S(=O)(=O)N3CCOCC3)c2)C1=O	-18.2	4.9	-7.2	15.0	14.2	4.4
COc1cccc(Nc2nc(C(N)Cc3ccc(Cl)cc3)cs2)n1 (configuration not stated)	15.3	98.6*	.	-13.6	12.0	-15.2
SMILES	CF NFkB inh	Peg3 promoter	MITF TRPM1 inh	KKLEB cytotox	HIF-2a block	Shn3 inh set2
O=[N+]([O-])c1ccc(S(=O)(=O)c2cccc(C(F)(F)F)c2)nc1	88.6*	99.6*	83.2*	-39.4	51.6*	.
CCN1CCN(/C=N/c2nc3c(s2)CCCC3)CC1	-0.8	54.9*	?	3.5	19.7	45.3
CCOC(=O)N1CCN(C2=C(NS(=O)(=O)c3ccc(C)cc3)C(=O)c3ccccc3C2=O)CC1	53.6*	23.3	55.7	6.9	-5.1	23.0
COc1cc(OC)c2c(-c3cccc(-c4sccc4C(C)=O)c3)cc(=O)oc2c1	59.9*	-17.3	51.4	-24.2	-4.2	13.4
COc1ccc(NC(=O)NC2CCCCCCC2)cc1	6.6	-324.9	-58.1	-10.4	-225.3	-101.8
CCCCOc1c(Br)cc(CNCCCN2CCOCC2)cc1OC	-0.6	-4.3	-16.8	10.5	7.9	4.0
O=C1C(c2ccccc2)=[N+]([O-])c2ccccc21	21.5	88.1*	-8.0	2.9	-75.3	56.9
OC(CNCC1COc2ccccc2O1)COc1ccccc1F (configuration not stated)	7.6	-1.6	-7.0	-21.1	15.2	7.2
CC(=O)c1c(C)[nH]c(C(=O)OCC(=O)Nc2ccc(Cl)cc2[N+](=O)[O-])c1C	6.1	3.2	11.5	-9.0	10.7	91.7*
COC1=CC(=O)c2ccccc2C1=O	91.4*	24.3	101.6*	-28.7	28.6	35.9
CCN(CC)CCNc1ccc(CO)c2oc3cc(Cl)ccc3c(=O)c12	-109.1	100.8*	.	-13.5	4.7	18.9
COc1ccc(NC(=O)CSc2nc3ccccc3c(=O)n2CCCN2CCC(C)CC2)c(OC)c1	16.9	69.2*	-21.8	-13.4	16.7	10.5
CCc1ccccc1N(CC(=O)Nc1cccnc1)S(=O)(=O)c1ccccc1	-19.0	5.2	6.9	6.0	14.3	-3.8
COc1ccc(NC(=O)N(Cc2cc3cc(C)ccc3[nH]c2=O)CC2CCCO2)cc1 (configuration not stated)	1.9	19.3	2.1	-5.2	21.9	5.8
CCN(CC)S(=O)(=O)c1ccc2c(c1)N(CC(=O)N1CCC(C(N)=O)CC1)C(=O)CO2	18.0	1.4	6.9	-3.1	11.6	-12.4
CCCCCCCCCCOC(=O)Cn1c(COc2ccc(OC)cc2)[n+](C)c2ccccc21	33.5	105.3*	85.5*	-22.3	-57.2	94.1*!
CCc1ccc2nc(N(CCCN(C)C)C(=O)c3ccc(S(=O)(=O)N4CCCc5ccccc54)cc3)sc2c1	34.1	106.1*	12.8	-34.1	-25.4	7.5
